A number with no mark means an inactive call. Calls of active or inactive are those of the source.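 The calls were made as follows: active = calcium retention capacity relative to untreated control above about 1.1 ratio (limit read from the data); inactive = the rest.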

The experiment can be described thus: mitochondrial Ca2+ retention capacity increase – biochemical, dry powder samples, uHTS hits, Calcium Green-5N, dose response (AID 743360). Conditions: isolated mitochondria, Ca retention capacity.
Consider `COc1ccc(Cl)cc1C(=O)Nc1ccc(CN2CCN(C)CC2)cc1`, for which the CRC/CRC0 ratio at 12.5 uM (higher = more inhibition) was 1.24 (active).
To `CN1CCN(CCc2ccc(NS(=O)(=O)c3ccc(F)c(Cl)c3)cc2)CC1` belongs 1.08.
The value for `COc1ccc(Cl)cc1S(=O)(=O)Nc1ccc(CCN2CCN(C)CC2)cc1` was 1.03; that for `C[C@@H]1CCC[C@H](C)N1CCCC(=O)c1ccc(Br)cc1` was 1.01.
The value for `CN1CCN(c2ccccc2NC(=O)c2ccc(OCc3ccccc3)cc2)CC1` was 1.24 (active).
Turning to `O=C(Nc1cccc(Cl)c1Cl)c1cc(-c2cccc(O)c2)on1`, the CRC/CRC0 ratio at 12.5 uM (higher = more inhibition) is 4 (active).
As for `COc1ccc(Cl)cc1S(=O)(=O)Nc1ccc(CN2CCCCC2)cc1`, the CRC/CRC0 ratio at 12.5 uM (higher = more inhibition) is 1.05.
For `CN1CCN(CCc2ccc(NS(=O)(=O)c3cc(Cl)cc(Cl)c3)cc2)CC1`, the CRC/CRC0 ratio at 12.5 uM (higher = more inhibition) was 1.09.
The value for `O=S(=O)(Nc1ccc(CN2CCCCC2)cc1)c1cc(Cl)cc(Cl)c1` was 1.07; that for `CN1CCN(Cc2ccc(NS(=O)(=O)c3ccc(F)c(Cl)c3)cc2)CC1` was 1.07; that for `O=C(Nc1cc(Cl)cc(Cl)c1)c1cc(-c2cccc(O)c2)on1` was 12.1 (active).
To `Cc1c(Cl)cccc1NC(=O)c1cc(-c2cccc(O)c2)on1` belongs 6 (active).
For the molecule `Cc1ccc(NC(=O)c2cc(-c3cccc(O)c3)on2)cc1Cl`, the CRC/CRC0 ratio at 12.5 uM (higher = more inhibition) was 2.58 (active).
Take `CC1(C)CCN(CCCC(=O)c2ccc(Br)cc2)CC1`: the CRC/CRC0 ratio at 12.5 uM (higher = more inhibition) is 1.1 (active).
Take `CC(C)c1cc(C(=O)Nc2ccc(F)cc2F)no1`: the CRC/CRC0 ratio at 12.5 uM (higher = more inhibition) was 1.09.
To `CCc1ccccc1NC(=O)c1cc(-c2ccccc2)on1` belongs over 1.
Regarding `O=C(Nc1ccc(F)cc1F)c1cc(-c2ccccc2)on1`, the CRC/CRC0 ratio at 12.5 uM (higher = more inhibition) was over 1.

(Values after PubChem BioAssay AID743360 (Molecular Libraries Program, Specialized Chemistry Center, …, 2014).)
